In PubChem BioAssay:
A number with no mark means an inactive call. Activity calls are given as the source filed them. Rule as the data show it, unless noted: active = inhibition above about 30%; inactive = the rest.

Experiments:
[1] = molecular target: Nuclear receptor coactivator 3 (Homo sapiens) (UniProt Q9Y6Q9); assay: SRC3 coactivator transcriptional activity inhibitors, confirmation, cell-based, luminescence, quadruplicate (AID 588792;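 active = mean inhibition over 43.08%, the solvent-only control mean plus 3 SD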;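 also: 0% = DMSO treated cells and 100% = gossypol at 36 µM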); settings: HEK293 GAL4-SRC3 luciferase reporter, at 3.6 µM, stronger effect = higher value
[2] = tested on: transactivating tegument protein VP16 (Human herpesvirus 1), Gal4-VP16 luciferase reporter; assay: VP16 transactivation inhibitors, counter-screen for SRC3 inhibitor project, cell-based, luminescence, high throughput (AID 588794); settings: mammalian cells, VP16-driven luciferase reporter luminescence; at 3.6 µM; stronger effect = higher value

Nuclear receptor coactivator 3 (Homo sapiens), sequence (Q9Y6Q9 whole entry, looked up, the tested form may be a part): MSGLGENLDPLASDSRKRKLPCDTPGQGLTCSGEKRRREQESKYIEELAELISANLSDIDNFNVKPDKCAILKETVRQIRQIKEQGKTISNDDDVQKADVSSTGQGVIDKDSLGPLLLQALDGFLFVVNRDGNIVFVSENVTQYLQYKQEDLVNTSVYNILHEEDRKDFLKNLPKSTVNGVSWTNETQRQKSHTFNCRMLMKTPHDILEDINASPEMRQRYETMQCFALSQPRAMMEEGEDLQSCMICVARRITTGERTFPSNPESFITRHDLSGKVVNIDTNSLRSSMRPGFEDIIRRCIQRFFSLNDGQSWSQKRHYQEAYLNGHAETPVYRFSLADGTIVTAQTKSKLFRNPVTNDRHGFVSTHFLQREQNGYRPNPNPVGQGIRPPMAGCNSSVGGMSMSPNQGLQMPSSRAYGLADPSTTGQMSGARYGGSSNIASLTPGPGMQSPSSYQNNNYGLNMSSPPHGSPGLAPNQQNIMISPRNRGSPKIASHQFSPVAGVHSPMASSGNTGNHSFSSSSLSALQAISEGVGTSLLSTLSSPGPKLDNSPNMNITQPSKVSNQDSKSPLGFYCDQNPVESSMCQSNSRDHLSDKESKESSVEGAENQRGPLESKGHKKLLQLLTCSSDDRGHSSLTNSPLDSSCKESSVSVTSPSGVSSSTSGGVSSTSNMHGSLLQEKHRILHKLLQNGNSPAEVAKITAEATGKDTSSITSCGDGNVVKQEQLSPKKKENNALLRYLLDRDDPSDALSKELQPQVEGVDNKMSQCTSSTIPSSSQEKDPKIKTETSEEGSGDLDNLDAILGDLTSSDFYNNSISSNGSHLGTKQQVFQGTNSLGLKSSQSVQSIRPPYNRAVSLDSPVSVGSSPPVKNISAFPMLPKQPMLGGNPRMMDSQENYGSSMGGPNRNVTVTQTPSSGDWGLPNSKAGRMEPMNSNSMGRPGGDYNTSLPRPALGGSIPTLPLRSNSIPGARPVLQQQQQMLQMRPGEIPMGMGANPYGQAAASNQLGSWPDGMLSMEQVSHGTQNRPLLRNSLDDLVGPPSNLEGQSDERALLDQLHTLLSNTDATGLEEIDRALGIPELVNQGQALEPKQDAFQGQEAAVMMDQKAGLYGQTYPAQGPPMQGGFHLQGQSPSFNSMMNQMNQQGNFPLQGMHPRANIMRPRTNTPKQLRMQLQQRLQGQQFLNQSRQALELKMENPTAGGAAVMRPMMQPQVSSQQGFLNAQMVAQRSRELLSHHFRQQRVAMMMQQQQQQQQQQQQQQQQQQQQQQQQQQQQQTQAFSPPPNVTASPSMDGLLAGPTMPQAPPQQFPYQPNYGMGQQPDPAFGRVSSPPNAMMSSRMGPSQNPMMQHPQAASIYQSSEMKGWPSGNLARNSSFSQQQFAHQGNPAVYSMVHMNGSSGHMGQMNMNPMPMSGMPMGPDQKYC

| Structure (SMILES) | inhibition [1] | inhibition [2] |
| --- | --- | --- |
| COc1cc(C(=O)N/N=C/c2coc3ccc(Cl)cc3c2=O)ccc1O | 24.2% | 15.9% |
| O=S(=O)(CC(CN1CCCCC1)N1CCCCC1)c1ccc2ccccc2c1 (stereo not given) | 4.5% | 6.94% |
| CC[C@H](C)Cc1cn([C@@H](CCCCNC(=O)OC(C)(C)C)C(=O)NCCCCCCCCCCC(=O)N2CCN(C(=O)OC(C)(C)C)CC2)nn1 | 17.9% | 22.5% |
| CNC(=O)c1ccc(-c2sc3nc(N4CCOCC4)c4c(c3c2N)CC(C)(C)OC4)o1 | 3.63% | -22.1% |
| COc1ccc(CCNC(=O)C2CCCN(S(C)(=O)=O)C2)cc1OC (stereo not given) | -14% | -3.27% |
| O=C1C=CC(=O)N1CCNc1ncc(C(F)(F)F)cc1Cl | 7.05% | -14.1% |
| Cc1ccc(C)c(S(=O)(=O)N2CCCCC2CCNC(=O)C(=O)NCc2ccncc2)c1 (stereo not given) | 0.55% | 7.08% |
| O=C(Nc1ccccc1C(=O)Nc1nnc(C(F)(F)F)s1)c1ccccc1Cl | 12.3% | 11% |
| CCOC(=O)c1c(Nc2ccccc2OCCOC)n[nH]c1C | -0.73% | -0.92% |
| CC(C)(C)c1csc(Sc2ccc([N+](=O)[O-])cn2)n1 | 13.1% | -8.39% |
| Cc1cccc(C)c1OCC(=O)N(Cc1cccs1)C1CCS(=O)(=O)C1 (stereo not given) | 8.07% | 1.1% |
| O=C1c2cccc(NCCNCCO)c2C(=O)c2cccc(NCCNCCO)c21 | -30.9% | 37.6% (active) |
| COc1ccc([N+](=O)[O-])cc1NC(=O)Nc1cccc(Cl)c1 | 19.4% | 15.4% |
| O=C(NCc1cccs1)C1CCCN(C(=O)Nc2ccc(F)cc2)C1 (stereo not given) | -1.07% | 5.59% |
| COc1ccc(NC(=O)c2cc3c(-c4ccc(OC)c(OC)c4)nn(C)c3s2)cc1OC | 10.7% | 10.5% |
| N#CCc1ccc(NC(=O)c2ccc(S(=O)(=O)N3CCOCC3)cc2)cc1 | -11.6% | -6.42% |
| COc1ccc(CCNC(=O)COc2ccc(N(C)S(=O)(=O)c3ccc(Cl)cc3)cc2)cc1 | 10.9% | 20.2% |
| CCOC(=O)C1=CCN(S(=O)(=O)c2ccc(C)cc2)C1c1cccc(Cl)c1 (stereo not given) | 15.1% | 6.03% |

| Structure (SMILES) | inhibition [1] | inhibition [2] |
| --- | --- | --- |
| COc1ccc2[nH]c(C(=O)N/N=C/c3ccc(O)cc3O)cc2c1 | 54.5% (active) | 45.9% (active) |
| COc1cc(/C=C2/SC(=S)N(c3ccccc3)C2=O)ccc1Oc1nc(N2CCOCC2)nc(N2CCOCC2)n1 | 4.82% | -7.44% |
| O=C(C[n+]1ccccc1)NNc1ccccc1 | 33.2% | 47.4% (active) |
| COc1ccc(CCNc2ncnc3sccc23)cc1OC | 12% | 42.6% (active) |
| Cc1ccccc1OCc1n(CC(=O)OC2CC(C)CCC2C(C)C)c2ccccc2[n+]1C (stereo not given) | 13% | 22.8% |
| COc1ccc(C)cc1NC(=O)CN1C(=O)CSc2ccc(S(=O)(=O)N3CCCC3)cc21 | 4.25% | 3.04% |
| CC(=O)c1cccc(NC(=O)Nc2ccc3c(c2)N(C)C(=O)CS3)c1 | 32.7% | 3.54% |
| [O-]C(=C(C(=S)Nc1cccc2ccccc12)[n+]1ccccc1)c1ccc2c(c1)OCCO2 | 3.21% | -0.81% |
| Cc1ccc(S(=O)(=O)N2C[C@H]3C(=O)C[C@@H](c4ccccc4)N(S(=O)(=O)c4ccc(C)cc4)[C@H]3C[C@H]2c2ccccc2F)cc1 | 6.96% | 2.52% |
| CC1(C)CC(=O)C=C(C#CC2(O)CCCCC2)C1 | 19% | 1.31% |
| COc1ccc(O)c(-c2[nH]ncc2C(=O)c2ccccc2)c1 | 26.3% | 18.6% |
| CCOc1ccccc1/C=C/c1onc(C)c1S(=O)(=O)N1CCC(C(=O)N(CC)CC)CC1 | 5.63% | 3.37% |
| CCSc1ccccc1C(=O)NCc1ccc2c(c1)OCO2 | 1.07% | -10.1% |
| CC1CN(Cc2ccccc2)c2nc3c(c(=O)n(CC(N)=O)c(=O)n3C)n2C1 (stereo not given) | 0.26% | -4.77% |
| O=C(Nc1cccc(S(=O)(=O)N2CCCCC2)c1)c1ccc(S(=O)(=O)C(F)F)cc1 | 3.35% | 14.9% |
| COCCN(CCOC)S(=O)(=O)c1ccc(C(=O)Nc2nc3c(s2)CCc2ccccc2-3)cc1 | 0.71% | 0.01% |
| COc1cc(NC(=O)C2CCN(S(=O)(=O)c3ccc(N4CCCC4=O)cc3)CC2)cc(OC)c1 | 7.83% | 5.99% |
